Shown are actives, neighbours in structure and some others; about 3.6% of the full set was active somewhere.
AmpC inh detg: inhibitors of E. coli AmpC beta-lactamase with detergent. P00811. AmpC hydrolysis of nitrocefin, absorbance 480 nm, 0.01% Triton. Potency, µM (highest dose often 114 µM), inactives show at the top dose activity change, negative = inhibition, actives largely listed as inhibitors. 370,000 compounds, 0.041% hits. AID 485294;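 also: 0% = no-compound wells and -100% = no-enzyme wells; nearly all actives have a fitted effect of over 25% in size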
Target sequence (P00811 whole entry, looked up): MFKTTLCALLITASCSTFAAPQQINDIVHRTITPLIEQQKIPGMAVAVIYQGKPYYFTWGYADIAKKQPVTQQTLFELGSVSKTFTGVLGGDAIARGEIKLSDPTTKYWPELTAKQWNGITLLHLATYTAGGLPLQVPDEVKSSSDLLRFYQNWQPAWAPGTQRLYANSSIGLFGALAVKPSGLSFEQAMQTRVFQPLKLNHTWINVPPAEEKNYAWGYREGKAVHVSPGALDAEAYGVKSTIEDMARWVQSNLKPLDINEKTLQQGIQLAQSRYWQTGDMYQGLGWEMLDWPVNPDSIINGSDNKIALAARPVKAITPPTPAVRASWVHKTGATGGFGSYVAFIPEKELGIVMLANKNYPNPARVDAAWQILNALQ
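20 mM phosphate pH 7.0 + 0.01% (detergent screen) or 0.0001% Triton X-100; 5.3 nM AmpC reagent; cpd preinc 15 min RT; nitrocefin (800 uM stock) to start; A480 q20 s × 4 min; Activity was normalised to no-enzyme and no-compound control wells.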
Sm TGR block: blocks Schistosoma mansoni thioredoxin glutathione reductase; Potency, µM (highest dose often 114 µM), without a hit: at the highest dose activity change, negative = inhibition, hits mostly inhibitors; purified TGR, DTNB reduction, TNB absorbance 405 nm; Q962Y6; 360,000 compounds, 3% hits; also: nearly all actives have a fitted effect of over 60% in size
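First, TGR (20 nM dispensed) and NADPH were mixed with compound. Second, a 15 min room-temperature incubation followed. Third, further NADPH and then DTNB were added to start the reaction. Finally, TNB absorbance was monitored kinetically.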
AmpC inh no detg: inhibitors of E. coli AmpC beta-lactamase without detergent; 330,000 compounds, 0.52% hits; P00811; Potency, µM (doses to about 57.1 µM), inactives show at the top dose activity change, negative = inhibition, usual class: inhibitors; AmpC nitrocefin hydrolysis, absorbance 480 nm, 0.0001% Triton;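 also: plate controls were no compound for no effect and no enzyme for full effect; nearly all actives have a fitted effect of over 20% in size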
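20 mM phosphate pH 7.0 + 0.01% (detergent screen) or 0.0001% Triton X-100; 5.3 nM AmpC reagent; cpd preinc 15 min RT; nitrocefin (800 uM stock) to start; A480 q20 s × 4 min; Activity was normalised to no-enzyme and no-compound control wells.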
FBPA Giardia inh: Giardia lamblia aldolase inhibition; 290,000 compounds, 0.71% hits; purified Giardia FBPA; Potency, µM (doses to about 59.6 µM), for the others: at the highest dose activity, negative = inhibition, usual class: inhibitors; A8B2U2; also: nearly all actives have a fitted effect of over 55% in size
Target sequence (A8B2U2 whole entry, looked up): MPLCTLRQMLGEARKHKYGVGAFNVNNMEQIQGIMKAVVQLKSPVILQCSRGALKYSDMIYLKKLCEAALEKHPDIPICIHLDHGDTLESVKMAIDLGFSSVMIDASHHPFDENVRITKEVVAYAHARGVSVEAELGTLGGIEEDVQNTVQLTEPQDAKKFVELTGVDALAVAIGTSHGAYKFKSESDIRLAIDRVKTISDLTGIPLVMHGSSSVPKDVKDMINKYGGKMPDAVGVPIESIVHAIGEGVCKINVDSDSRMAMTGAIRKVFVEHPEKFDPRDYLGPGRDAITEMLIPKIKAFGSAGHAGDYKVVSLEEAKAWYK
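Giardia FBPA (40 nM reagent) was preincubated 10 min at RT with compound (up to 57.5 uM final), then substrate plus GAPDH/TPI/NAD/arsenate coupling system with diaphorase/resazurin was added; resorufin fluorescence (525/598 nm) was read after 20 min.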
* hit, by the source's call; [ ] = dose if it differs, or a comment. Calls follow the shape of the dose curve; as a rule, active = well fitted curve in the direction sought with a large enough effect; inconclusive = small, poorly fitted or top-dose-only effect, or another doubt; inactive = no such curve, though single readings can be large; an effect the other way counts as inactive or inconclusive. Unless noted, % is scaled to controls: 0 for no effect and ±100 for the full control effect; potency is read from the fitted curve at half-maximal effect.

How did O=C(O)CC1(CC(=O)N2CCOCC2)CCCC1 do in these assays?
AmpC inh detg: 35.5µM*; Sm TGR block: -12.6%; AmpC inh no detg: -52.0%; FBPA Giardia inh: -6.8%

Results for N#CC1(NC(=O)COC(=O)c2cc(O)c3ccccc3c2O)CCCCC1 ?
AmpC inh detg: -15.1%; Sm TGR block: 22.4µM*; AmpC inh no detg: -40.1%

Results for COc1ccccc1NS(=O)(=O)c1cc(C(=O)N2CCCC2)ccc1F ?
AmpC inh detg: -2.2%; Sm TGR block: 1.5%; AmpC inh no detg: -5.0%

How did COc1ccc2[nH]c(=O)c(CN(Cc3nnnn3Cc3ccco3)C3CCCCC3)cc2c1 do in these assays?
AmpC inh detg: -6.9%; Sm TGR block: 56.2µM*; AmpC inh no detg: -4.4%; FBPA Giardia inh: inconclusive

Results for Cc1cc(OCC(=O)N(Cc2ccco2)c2c(N)n(Cc3ccccc3)c(=O)[nH]c2=O)ccc1Cl ?
AmpC inh detg: 6.3%; Sm TGR block: inconclusive; AmpC inh no detg: -47.9%

How did O=C(COC(=O)C1=COCCO1)Nc1ncc(C(F)(F)F)cc1Cl do in these assays?
AmpC inh detg: inconclusive; Sm TGR block: 100µM*; AmpC inh no detg: -20.7%; FBPA Giardia inh: -0.7%

What do the screens show for `COC(=O)/C(=C/c1ccco1)NC(=O)c1ccco1`?
AmpC inh detg: -3.8%; Sm TGR block: 39.8µM*; AmpC inh no detg: -0.4%; FBPA Giardia inh: -4.4%

Results for CCc1ccc(N(C(C)=O)C2C=CS(=O)(=O)C2)cc1 (configuration not stated) ?
AmpC inh detg: 2.9%; Sm TGR block: 2.2%; AmpC inh no detg: 0.159µM*; FBPA Giardia inh: 0.3%

How did COC1=C(c2ccccc2)C(=O)c2ccccc2C1=O do in these assays?
AmpC inh detg: 6.1%; Sm TGR block: -31.6%; AmpC inh no detg: -5.0%; FBPA Giardia inh: inconclusive

Results for Cc1ccc(S(=O)(=O)N(C(=O)c2ccncc2)c2ccc(OC(=O)c3ccncc3)c3ccccc23)c(C)c1 ?
AmpC inh detg: -4.6%; Sm TGR block: 17.8µM*; AmpC inh no detg: 67.3%; FBPA Giardia inh: inconclusive

Results for Cc1cccc2c1=NC(=O)/C(=C/c1c(O)[nH]c(=O)[nH]c1=O)C=2 ?
AmpC inh detg: -14.2%; Sm TGR block: 35.5µM*; AmpC inh no detg: -1.3%; FBPA Giardia inh: 0.2%

How did COc1cccc(CNCCO)c1OCc1ccc(Cl)cc1 do in these assays?
AmpC inh detg: -13.0%; Sm TGR block: 47.1%; AmpC inh no detg: -3.5%; FBPA Giardia inh: -3.9%

Results for O=C(/C=C/c1ccco1)NCC1OCCc2ccccc21 (configuration not stated) ?
AmpC inh detg: 2.4%; Sm TGR block: 0.501µM*; AmpC inh no detg: -11.2%; FBPA Giardia inh: -8.7%

Results for Cc1ccc(-n2c(=O)[nH]c3cc(C(=O)NCc4ccccc4)ccc3c2=O)cc1 ?
AmpC inh detg: inconclusive; Sm TGR block: -7.0%

How did O=C(c1cnc2n(c1=O)CCS2)N1CCCc2ccccc21 do in these assays?
AmpC inh detg: inconclusive; Sm TGR block: 0.6%; AmpC inh no detg: -18.0%; FBPA Giardia inh: 0.4%

How did CN(Cc1cc(=O)n2ccsc2n1)C1CCCCC1 do in these assays?
AmpC inh detg: 0.4%; Sm TGR block: 31.6µM*; AmpC inh no detg: -30.5%; FBPA Giardia inh: -16.8%

Results for OC(CN1CCOCC1)(c1ccccc1)c1ccccn1 (configuration not stated) ?
AmpC inh detg: 0.2%; Sm TGR block: -0.9%; AmpC inh no detg: 1.2%; FBPA Giardia inh: 3.9%

What do the screens show for `O=C1N(Cc2cccnc2)C[C@@H]2C[C@@H](c3ccc4nsnc4c3)N3CCC[C@@]123`?
AmpC inh detg: -3.2%; Sm TGR block: -32.4%; AmpC inh no detg: 20.1%; FBPA Giardia inh: -10.3%

How did Cc1nn(Cc2noc(C(=O)NCc3ccc4c(c3)OCO4)n2)c(C)c1Br do in these assays?
AmpC inh detg: -2.6%; Sm TGR block: 7.4%; AmpC inh no detg: 60.2%; FBPA Giardia inh: 10.5%

What do the screens show for `CSc1ccc(Nc2nn(-c3ccc(OC(F)(F)F)cc3)nc2C(C)=O)cc1`?
AmpC inh detg: 22.2%; Sm TGR block: 2.6%

Results for COc1ccc(CNC(=O)Cc2c(C)c3c(cc(C)c4c(C)coc43)oc2=O)cc1 ?
AmpC inh detg: 20.5%; Sm TGR block: 7.8%

Results for Cc1c(CCOC(=O)c2cc([N+](=O)[O-])cc([N+](=O)[O-])c2)sc[n+]1CCCCS(=O)(=O)[O-] ?
AmpC inh detg: 8.4%; Sm TGR block: 0.0%; AmpC inh no detg: -11.9%; FBPA Giardia inh: -10.0%

What do the screens show for `S=C(NCc1ccc(Cl)cc1)Nc1ccncc1`?
AmpC inh detg: -0.1%; Sm TGR block: 35.5µM*; AmpC inh no detg: -38.8%

Results for COC(=O)C1=C(C(=O)OC)[C@@H]2N(C)c3ccc(OC)cc3[C@@]23C[C@@H](C(=O)OC)N(S(=O)(=O)c2ccc(C(F)(F)F)cc2)C3=N1 ?
FBPA Giardia inh: -4.7%[12.9 µM]

How did COC(=O)c1cc(NC(=O)CSC2=NCCS2)cc(C(=O)OC)c1 do in these assays?
AmpC inh detg: 2.7%; Sm TGR block: 24.2%; AmpC inh no detg: -27.4%; FBPA Giardia inh: -4.3%

Results for O=C(CN1C(=O)NC2(CCCCC2)C1=O)Oc1ccc2c(C(F)(F)F)cc(=O)oc2c1 ?
AmpC inh detg: inconclusive; Sm TGR block: 39.8µM*; AmpC inh no detg: -26.5%

How did CCOC(=O)C1CCN(C(c2ccccc2OC)c2c(O)cc(C)n(CCOC)c2=O)CC1 (configuration not stated) do in these assays?
AmpC inh detg: 2.0%; Sm TGR block: 7.08µM*

What do the screens show for `CCOC(=O)c1ccc(CSC(=N)N)o1`?
AmpC inh detg: -0.7%; Sm TGR block: 2.6%; AmpC inh no detg: -0.5%; FBPA Giardia inh: 0.3%

What do the screens show for `Cc1ccc(-c2ccc(CCC(=O)O)n2NC(=O)c2cccs2)cc1`?
AmpC inh detg: 10.0%; Sm TGR block: -23.5%; AmpC inh no detg: -28.7%; FBPA Giardia inh: inconclusive

How did CCCS(=O)(=O)c1nc(S(=O)(=O)c2ccc(C)cc2)c(N2CCc3ccccc3C2)s1 do in these assays?
AmpC inh detg: inconclusive; Sm TGR block: 25.1µM*; AmpC inh no detg: -19.5%; FBPA Giardia inh: -6.4%

What do the screens show for `CC1=CC(c2ccccc2)n2nc(NS(=O)(=O)c3ccc(C)cc3)nc2N1` (configuration not stated)?
AmpC inh detg: -1.3%; Sm TGR block: 35.5µM*; AmpC inh no detg: 0.0%; FBPA Giardia inh: 9.9%

How did Cc1oc(-c2ccccc2F)nc1CS(=O)CC(=O)NC(C)C (configuration not stated) do in these assays?
AmpC inh detg: -8.7%; Sm TGR block: 14.1µM*

What do the screens show for `O=C(Nc1nnc(-c2ccco2)o1)c1ccc([N+](=O)[O-])s1`?
AmpC inh detg: -4.8%; Sm TGR block: 28.2µM*; AmpC inh no detg: -13.3%; FBPA Giardia inh: inconclusive

What do the screens show for `Cc1ccccc1S(=O)(=O)Nc1nc2ccccc2nc1Cl`?
AmpC inh detg: 2.1%; Sm TGR block: -1.7%; AmpC inh no detg: 12.7%; FBPA Giardia inh: 17.1%

Results for C=CC(C1=CC(=O)C(OC)=CC1=O)c1ccc(OC)cc1 (configuration not stated) ?
FBPA Giardia inh: 19.9µM*

What do the screens show for `COc1ccc(OC)c(N2C(=NC(=O)C3CCCCC3)SC3CS(=O)(=O)CC32)c1` (configuration not stated)?
AmpC inh detg: -4.8%; Sm TGR block: -19.3%; AmpC inh no detg: 47.0%; FBPA Giardia inh: -7.8%

Screens as filed in PubChem BioAssay.
